Whole data set: some 140,000 sequences, median “enrichment ratio after two sorts for PhoP signalling” near 0, cut for the highest 2% near 11. This excerpt belongs to a sample that is enriched for the highest values.
B1: PhoQ; a variant is named by its letters at X, in order, P23837 (parent)
chain: MKKLLRLFFPLSLRVRFLLATAAVVLVLSLAYGMVALIGYSVSFDKTTFRLLRGESNLFYTLAKWENNKLHVELPENIDKQSPTMTLIYDENGQLLWAQRDVPWLMKMIQPDWLKSNGFHEIEADVNDTSLLLSGDHSIQQQLQEVREDDDDAEMTHSVAVNVYPATSRMPKLTIVVVDTIPVELKSSYMVWSWFIYVLSANLLLVIPLLWVAAWWSLRPIEALAKEVRELEEHNRELLNPATTRELTSLVRNLNRLLKSERERYDKYRTTLTDLTHSLKTPLXXLQXXLRSLRSEKMSVSDAEPVMLEQISRISQQIGYYLHRASMRGGTLLSRELHPVAPLLDNLTSALNKVYQRKGVNISLDISPEISFVGEQNDFVEVMGNVLDNACKYCLEFVEISARQTDEHLYIVVEDDGPGIPLSKREVIFDRGQRVDTLRPGQGVGLAVAREITEQYEGKIVAGESMLGGARMEVIFGRQHSAPKDE

Variants of: B1
Test: enrichment ratio after two sorts for PhoP signalling (ratio (wild type AVST 3.29)); higher = more functional
Details: with PhoP (E. coli)

Variant	enrichment ratio
ATVL	4.07
EFKF	≤ 0.25
SCEM	≤ 0.25
CFGC	≤ 0.25
TMTS	11.7
NQGC	≤ 0.25
TMQR	8.83
AQGC	12.4
TMKR	≤ 0.25
TMPI	≤ 0.25
TGGC	11.2
THGC	5.27
TMCR	20.7
AIGC	5.62
TMWA	≤ 0.25
RMSH	≤ 0.25
QWWT	≤ 0.25
TGKL	≤ 0.25
NNCI	≤ 0.25
HTDV	≤ 0.25
IQST	≤ 0.25
SVER	≤ 0.25
HCRQ	≤ 0.25
NKWN	≤ 0.25
SRGC	≤ 0.25

Variant	enrichment ratio
LTGC	≤ 0.25
KSGC	≤ 0.25
SSGC	13.8
FDGC	≤ 0.25
VGGC	≤ 0.25
TAGC	13.9
KAGC	≤ 0.25
TDGC	17.1
MLHI	1.88
WSGR	≤ 0.25
TCPW	≤ 0.25
LTCV	≤ 0.25
RIDL	≤ 0.25
TYQH	≤ 0.25
CKSI	≤ 0.25
WTRS	≤ 0.25
TFHR	≤ 0.25
YNLV	1.85
DWIL	≤ 0.25
DWSY	≤ 0.25
TQSY	12.3
FQII	≤ 0.25
NVSY	≤ 0.25
TQII	15.7
TQID	≤ 0.25

Variant	enrichment ratio
NHQY	≤ 0.25
SHQY	≤ 0.25
TQAY	17
THQY	15
FQAY	≤ 0.25
LAAY	≤ 0.25
EFDW	≤ 0.25
DSGT	≤ 0.25
HYAH	≤ 0.25
YAPS	0.949
YQLH	0.516
HVYR	≤ 0.25
TQEY	≤ 0.25
SPQY	≤ 0.25
LAQY	≤ 0.25
MMQY	≤ 0.25
TVQY	19.2
TQQY	15.1
TSQY	13.5
KSQY	≤ 0.25
NVQY	≤ 0.25
VSHP	≤ 0.25
ARTY	≤ 0.25
IGHH	2.36
LVAL	≤ 0.25

Variant	enrichment ratio
YMKE	≤ 0.25
RLRC	≤ 0.25
FSML	12.7
VYML	≤ 0.25
QSML	3.2
VTEL	≤ 0.25
VTML	15.3
VFML	≤ 0.25
FQML	0.396
RSML	≤ 0.25
YSML	14.4
VSML	15.7
LPWT	≤ 0.25
DNAA	≤ 0.25
DPIA	≤ 0.25
GRAC	≤ 0.25
NSML	4.86
KSML	≤ 0.25
TSML	17.8
PARS	≤ 0.25
QYPA	≤ 0.25
YART	≤ 0.25
QKCC	≤ 0.25
HCGQ	≤ 0.25
NVGG	≤ 0.25

Variant	enrichment ratio
PVGG	≤ 0.25
KIGQ	≤ 0.25
TVGG	16.2
TVGQ	15.3
ELLA	≤ 0.25
RCNM	≤ 0.25
THRA	≤ 0.25
PAWH	≤ 0.25
THDV	≤ 0.25
RHTL	≤ 0.25
GNCT	10.8
NEQT	≤ 0.25
KRQT	≤ 0.25
TEQT	23.1
GGCT	15.6
MKTS	≤ 0.25
TGCT	1.82
TKTS	11.9
TIQT	12.7
AKTS	5.9
AIQT	≤ 0.25
RIQT	≤ 0.25
QLVG	≤ 0.25
ADVM	6.88
KTVF	≤ 0.25

Variant	enrichment ratio
GTKH	≤ 0.25
IWLA	≤ 0.25
ADCT	≤ 0.25
HKCT	≤ 0.25
TDCT	14.8
TRCT	18.2
TKCT	38.2
KKCT	≤ 0.25
KRCT	≤ 0.25
HRCT	≤ 0.25
ADQT	≤ 0.25
KDQT	≤ 0.25
TDQT	34.2
FDCT	≤ 0.25
SNRN	≤ 0.25
VNAY	≤ 0.25
NARV	≤ 0.25
WLPG	≤ 0.25
LHMC	≤ 0.25
VHGV	≤ 0.25
KDPY	≤ 0.25
PSCV	≤ 0.25
TKAT	14.5
TKLT	15.3
TKQT	11.7

Variant	enrichment ratio
KAQT	≤ 0.25
KKLT	≤ 0.25
TKFT	≤ 0.25
TKKT	≤ 0.25
KSQT	≤ 0.25
TKPT	≤ 0.25
TDYD	≤ 0.25
WDAF	≤ 0.25
MRHT	0.477
NEHT	≤ 0.25
MLHT	11.5
QEHT	9.94
YYHT	≤ 0.25
KLHT	≤ 0.25
MEHT	24.2
MMHT	≤ 0.25
TEHT	27.2
NWHY	≤ 0.25
TYIE	≤ 0.25
DLWY	≤ 0.25
KLWE	≤ 0.25
KHER	≤ 0.25
TVFL	≤ 0.25
LIMQ	≤ 0.25
NNDM	≤ 0.25

Variant	enrichment ratio
FCHM	≤ 0.25
YDSV	≤ 0.25
STSV	9.12
YTSV	≤ 0.25
KQSV	≤ 0.25
TTSV	15.8
ATSV	12.7
SWRT	≤ 0.25
RRQV	≤ 0.25
VWEC	≤ 0.25
TETM	22.4
TETA	≤ 0.25
TETK	≤ 0.25
QETE	≤ 0.25
TETI	17.3
TETR	≤ 0.25
METE	≤ 0.25
TETD	2.04
TETE	18.8
TETS	13.7
TEPM	≤ 0.25
RPDP	≤ 0.25
MVRG	≤ 0.25
NTNY	≤ 0.25
LYEH	≤ 0.25

Variant	enrichment ratio
IGTK	≤ 0.25
WQPW	≤ 0.25
PICS	≤ 0.25
DNDH	≤ 0.25
WQRE	≤ 0.25
LRQP	≤ 0.25
HPHL	≤ 0.25
GFYA	≤ 0.25
DGSI	≤ 0.25
GYWI	≤ 0.25
IGSE	≤ 0.25
TETG	35.8
QETG	≤ 0.25
METG	4.62
SFGG	≤ 0.25
PIPY	≤ 0.25
KIVE	≤ 0.25
EFFM	≤ 0.25
SNSN	12.5
KSSN	≤ 0.25
NSSN	≤ 0.25
STSN	11.3
KQSN	≤ 0.25
SRSN	≤ 0.25
SDSN	≤ 0.25

Variant	enrichment ratio
SCSN	12.3
SSSN	12.1
SQSN	7.46
YTSN	≤ 0.25
SLSN	8.45
DMGM	≤ 0.25
VHGA	≤ 0.25
FTWC	≤ 0.25
RPLR	≤ 0.25
EKAY	≤ 0.25
FPIV	≤ 0.25
SGSN	13.3
TGSN	8.1
SGSG	8.15
WDWH	≤ 0.25
SETC	13.2
SRSH	≤ 0.25
SRSQ	≤ 0.25
SESC	18.4
SEFC	10.4
SESK	5.02
SESH	13.1
KYSC	≤ 0.25
SENK	≤ 0.25
SESQ	13.9

Variant	enrichment ratio
SQSQ	8.8
DDSC	≤ 0.25
LSYF	0.698
FERS	≤ 0.25
FKHR	≤ 0.25
QKRW	≤ 0.25
TIRN	≤ 0.25
KKEL	≤ 0.25
MLWA	≤ 0.25
HFVY	≤ 0.25
GASL	3.66
METM	4.44
SETA	10.5
SLEC	≤ 0.25
SETH	15.6
SETG	9.95
SETW	3.01
SETK	≤ 0.25
SETM	18.3
KYEC	≤ 0.25
SEEC	15.4
SETI	19.9
ICMG	≤ 0.25
NYHW	≤ 0.25
EGMK	≤ 0.25

Variant	enrichment ratio
SVFE	≤ 0.25
PKCE	≤ 0.25
LWIA	≤ 0.25
VVHK	≤ 0.25
PWSL	≤ 0.25
YMEP	≤ 0.25
SEMH	19.3
KYMH	≤ 0.25
SANH	≤ 0.25
SETD	≤ 0.25
STMH	8.42
SETS	12
SASH	12.2
SETE	5.75
SASK	≤ 0.25
DGLS	≤ 0.25
FPTK	≤ 0.25
DPHW	≤ 0.25
WDVW	≤ 0.25
QFAR	≤ 0.25
VVQA	≤ 0.25
PSLS	≤ 0.25
WGGY	≤ 0.25
ITTH	≤ 0.25
DSGI	≤ 0.25

Variant	enrichment ratio
NRIH	≤ 0.25
KATM	≤ 0.25
GCIM	24.5
GCGM	2.98
GAPM	≤ 0.25
GSWM	≤ 0.25
NATM	≤ 0.25
GATM	15.3
GAIM	15.4
KAIM	≤ 0.25
GSIM	11.6
GSTM	6.87
GCCK	≤ 0.25

— a collection of fitness landscapes (doi:10.1126/science.1257360)
